# High-throughput results: PubChem BioAssay, National Center for Advancing Translational Sciences (NCATS)
# D2 PAM-1: positive allosteric modulators of human D2 dopamine receptor. P14416. HEK293 T-REx D2, calcium flux, EC20 dopamine potentiation. potentiation, % at 10 µM. hit rate 0.34% among 340,000;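 active = potentiation over 3 SD above the plate norm, cut at about 30% in these data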; also: 0% is about no effect
#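 Calcium flux readout, no-wash dye, 1 read/s. Inducible HEK293 Trex D2 line, overnight 30 C. Compound alone 180 s (agonist flags), then EC20 dopamine, another 180 s to score potentiation.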
# B2AR arrestin: agonists driving beta-arrestin recruitment to human beta2-adrenergic receptor. beta-arrestin recruitment to beta2AR, cell-based reporter. Potency, µM (doses to about 46.1 µM), without a hit: at the top dose activation, actives largely listed as activators. AID 492947. P07550. hit rate 0.02% among 330,000; active = well fitted activation curve with a large enough effect; inconclusive = small, poorly fitted or top-dose-only effect;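 also: potency is read from the fitted curve at half-maximal effect; 0% = DMSO controls and full agonism = EC100 isoproterenol or metaproterenol; nearly all actives have a fitted effect of over 65% in size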
# Target sequence (P07550 whole entry, looked up): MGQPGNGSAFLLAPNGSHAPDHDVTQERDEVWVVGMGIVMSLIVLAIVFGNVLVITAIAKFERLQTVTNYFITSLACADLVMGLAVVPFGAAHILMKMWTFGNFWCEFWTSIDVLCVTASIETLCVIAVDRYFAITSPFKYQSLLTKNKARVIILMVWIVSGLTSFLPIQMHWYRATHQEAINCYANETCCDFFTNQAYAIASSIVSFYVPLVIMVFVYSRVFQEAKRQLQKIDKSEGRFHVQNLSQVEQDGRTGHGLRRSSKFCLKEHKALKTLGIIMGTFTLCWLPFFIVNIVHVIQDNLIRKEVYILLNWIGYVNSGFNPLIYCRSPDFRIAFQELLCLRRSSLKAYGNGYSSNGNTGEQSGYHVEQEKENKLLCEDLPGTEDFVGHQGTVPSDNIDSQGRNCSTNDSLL
# D2 antagonist: D2 dopamine receptor (human) antagonism. HEK293 TREx D2 cells, calcium flux, dopamine EC80. inhibition, % at 10 µM. hit rate 2% among 340,000; in the data active = inhibition above about 30%; inactive = below that, where a call was filed; also: 0% is about no effect
#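 Cells plated overnight at 30 C with tetracycline; no-wash calcium dye, 30–90 min RT; 10 s baseline; compound pinned; 180 s read; EC80 dopamine added; another 180 s read.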
# D2 ag-1: human D2 receptor agonism in beta-arrestin assay. hit rate 0.084% among 360,000. AID 624465. activation, % (concentration not given with the values). DiscoveRx PathHunter D2 beta-arrestin, luminescence, 90 min; 100% = 57 uM dopamine signal; in the data active = activation above about 40%; inconclusive = between about 15% and that limit
#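 DiscoveRx PathHunter D2 beta-arrestin cells (2,100/well) attached overnight, then compound-stimulated 90 min at 37 C in HBSS/10 mM HEPES/0.1% Tween-20 buffer; beta-galactosidase complementation read by luminescence after 1 h at ambient temperature. Dopamine 57 uM final (EC100) as control.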
# D2 ag-2: activates the human D2 dopamine receptor; P14416; HEK293 T-REx D2 cells, calcium flux agonist mode; hit rate 0.53% among 340,000; activation, % at 2 µM;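 active = activation over 3 SD above normal in the single-dose calcium agonist read, cut at about 30% in these data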; also: 0% is about no effect
#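 Tetracycline-induced HEK293 T-REx cells with force-coupled D2 receptor, plated overnight at 30 C, loaded with no-wash calcium dye. After a 10 s baseline, compound was pin-added and calcium flux read kinetically for 180 s; calcium rises flagged agonists.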
# D2 PAM-2: positive allosteric modulators of human D2 dopamine receptor; potentiation, % (no concentration beside the values); AID 624464; P14416; hit rate 0.23% among 360,000; DiscoveRx D2 beta-arrestin cells, luminescence, 90 min; 100% = 57 uM dopamine signal; in the data active = potentiation above about 50%; inconclusive = mostly about 30% to 49%
#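 PathHunter beta-arrestin assay in DiscoveRx D2 cells. Compounds were added with an EC20 of dopamine (50 nM final) for 90 min at 37 deg C. Luminescence was read 1 h after detection reagent, with 57 uM dopamine as the EC100 control.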
# Numbers without * were called inactive; u = inconclusive; x = no result given. Only some compounds are listed: those with a hit (about 2.4% of all), similar ones and a draw of the others.
SMILES,D2 PAM-1,B2AR arrestin,D2 antagonist,D2 ag-1,D2 ag-2,D2 PAM-2
CC(C)OC(=O)c1ccc(NC(=O)c2cncc(Br)c2)cc1,4,-1%,45*,1,1,4
CC1CCc2c(sc3nnn(CC(=O)Nc4cccc(C(F)(F)F)c4)c(=O)c23)C1 (stereo not drawn),7,x,x,x,1,x
COc1ccc(CCNC2CCc3ccccc3C2)cc1 (stereo not drawn),-12,0%,81*,-5,-1,-69
CCOc1ccc(N(C(=O)c2snc(C(N)=O)c2N)C(C(=O)NC2CCCC2)C(C)C)cc1 (stereo not drawn),31*,0%,-5,-3,-1,-7
Cc1cc(F)ccc1NC(=O)CCS(=O)(=O)c1cc2c(cc1C)NC(=O)CO2,-4,x,x,x,1,x
CCC(=O)N1CCc2cc(S(=O)(=O)CCC(=O)N3CCN(c4ccc(Cl)cc4)CC3)ccc21,12,0%,x,1,1,-14
COc1ccc(OC)c(NC(=O)CSc2nncc(=O)n2N)c1,-15,-1%,36*,-4,1,-9
Cc1cc(NC(=O)CCC(=O)N(Cc2ccco2)C2(C(=O)NC3CCCC3)CCC(C)CC2)no1 (stereo not drawn),4,-1%,0,-1,0,-12
COc1cc(C(=O)OC(C)C(=O)N2CCCC2)cc2c1OCCO2 (stereo not drawn),2,0%,67*,-3,0,-4
CC1CCC(=O)N(CCSc2ccccc2)CC1 (stereo not drawn),-4,-1%,33*,0,0,-17
CN1CCN(CCCNC(=O)c2cn(C3CCCCC3)c(=O)c3c2c2ccccc2n3C)CC1,-8,0%,-18,-6,-2,-22
O=C(c1cnc(N2CCCCC2)c2ccccc12)N1CCN(c2ccc(F)cc2)CC1,-1,x,x,x,-1,x
COc1cc(/C=C(/C#N)c2nc(-c3cc4ccccc4oc3=O)cs2)cc([N+](=O)[O-])c1O,-21,8%,-20,x,0,x
c1ccc(N2CCN(c3nc(-c4cccs4)nc4ccccc34)CC2)cc1,28,-1%,x,-3,x,-7
CC(OCC(O)CNCC1COc2ccccc2O1)c1ccc(Cl)cc1 (stereo not drawn),-25,0%,x,-5,x,-12
N#Cc1c(/N=C/C=C/c2ccccc2)sc2c1CCCC2,31*,0%,-11,u,1,27
O=C(Nc1ccc(F)cc1)c1ccc(COc2ccccc2)cc1,-1,-1%,0,-7,1,-5
CC1(C)CC(=O)C2=C(C1)N(c1ccccc1)C(=O)C2(O)C(F)(F)F (stereo not drawn),1,0%,36*,-10,0,-5
Cc1ccc(C(=O)NCC(C)(C)O)cc1,19,5%,38*,-2,0,-2
Cc1ccc([N+](=O)[O-])cc1Nc1nc(N2CCCC2)nc(N2CCCC2)n1,11,0%,35*,-4,1,-4
CCOC(=O)c1ccc(Nc2ncnc3c2cnn3C)cc1,-10,-3%,9,3,1,4
Cc1c(C(=O)Nc2ccc(S(=O)(=O)Nc3ncccn3)cc2)oc2ccccc12,22,0%,46*,0,0,-3
Cc1nn2c(NCc3ccccn3)c3c(nc2c1-c1ccccc1)CCC3,-11,0%,40*,-6,2,-12
COc1ccccc1S(=O)(=O)N(C)C[C@H]1OCc2cnnn2CCCC(=O)N([C@@H](C)CO)C[C@H]1C,x,x,x,-4,x,-1
CCOC(=O)c1cnc2ccc(C(=O)OC)cc2c1Nc1ccccc1CC,13,x,x,x,8,x
SMILES,D2 PAM-1,B2AR arrestin,D2 antagonist,D2 ag-1,D2 ag-2,D2 PAM-2
O=C(CCN1C(=O)c2ccccc2S1(=O)=O)N1CCN(c2ccccc2)CC1,-6,0%,11,4,0,-28
O=C(Cn1nc2n(c1=O)-c1ccccc1SC2)N/N=C/c1cccs1,-21,0%,41*,-3,0,-20
Cc1nc(-c2ccc(Cl)cc2)sc1C1(C)CC(c2cccc(F)c2)=NO1 (stereo not drawn),-1,0%,30*,-3,0,-5
COc1ccc(CNC2C[C@H]3CCCC(=O)N4CC[C@@H](C2)[C@@H]34)cc1 (stereo partly drawn),x,0%,x,-3,x,x
Cc1cccc(/C(N)=N/OC(=O)c2ccc(Br)o2)c1,4,0%,6,u,0,65*
COc1ccc(-n2ncc3c2CC(C)(C)CC3NC(=O)c2oc(C)cc2C)cc1 (stereo not drawn),36*,0%,-11,-6,0,1
C=CCN(Cc1nc(-c2ccc(OC)cc2)no1)C(=O)c1ccc2c(c1)OCO2,-2,0%,17,-6,0,-11
COc1cc(OC)cc(C(=O)N2CCC(N3CCCCCC3)CC2)c1,38*,-1%,3,-1,-1,-8
COc1ccc(Cl)cc1NC(=O)CSc1nnc(C2CC2)n1N,31*,1%,-10,-2,0,-8
COc1ccc(OC)c(CCNC(=O)c2ccc(NC3=NC4CS(=O)(=O)CC4S3)cc2)c1 (stereo not drawn),19,-1%,34*,-3,0,-3
O=C(CSc1nc(=O)n2ccccc2n1)NCc1ccc2c(c1)OCO2,18,0%,-1,1,0,6
CCOC(=O)C1CCCN(CC(=O)Nc2c(C(=O)OC)[nH]c3ccccc23)C1 (stereo not drawn),x,0%,x,-3,x,-37
CC(=O)Oc1cccc(N2C(=O)c3cccc4c([N+](=O)[O-])ccc(c34)C2=O)c1,-2,4%,4,41*,2,107*
O=C(Cn1c(-c2ccco2)nc2ccccc21)N1CCCCC1,8,-1%,46*,-3,1,-12
COc1ccccc1N1CCN(CC(=O)c2c(C)[nH]c3ccccc23)CC1,-26,0%,31*,0,1,-34
CC(=O)c1ccccc1OCC(O)CN1CCN(CCN2C(=O)c3cccc4cccc(c34)C2=O)CC1 (stereo not drawn),-23,0%,36*,-2,-2,-15
Cc1ccc(OC(C)C)c(CN(CCO)CCO)c1,-6,0%,-2,-6,1,-13
CC1=C(C(=O)N(C(C)C)C(C)C)CC(CC(=O)NCCCN(C)C)C(=O)N1CCC1=CCCCC1 (stereo not drawn),x,x,x,-5,x,-9
CN(C)CCCNc1oc(-c2ccccc2Cl)nc1S(=O)(=O)c1ccc(F)cc1,-20,0%,34*,-3,2,-21
Cc1noc(C)c1CSc1nc2ccccc2c(=O)n1-c1ccccc1,x,0%,x,-5,x,-25
O=C(Cn1c2ccc(F)cc2c2nc3n(c(=O)c21)CCS3)Nc1ccc(Cl)cc1F,7,0%,-8,1,0,-10
CCCNC(=S)NC1CC2CCC(C1)N2Cc1ccccc1 (stereo not drawn),-6,-1%,67*,0,0,-18
COc1cccc(OC)c1C(=O)N1CCN(Cc2ccc3c(c2)OCO3)CC1,-2,0%,20,-3,0,-10
CC(C)CN1CCN(Cc2ccc(C#CC(C)(C)O)cc2)CC1CCO (stereo not drawn),7,0%,33*,-3,1,-9
CC(C)(C)OC(=O)N1CCC[C@H]1C(=O)Nc1ccc(Br)cc1,-3,-1%,10,2,-1,-12
